The results in this text go back to PubChem BioAssay (NCI).

Common to all, as to experiment: NCI-60 one-dose screen, 48 h (100 = growth as untreated, 0 = no growth, -100 = all killed)
Experiment [1] concerns SR leukemia. To be noted: 10 µM unless noted.
Experiment [2] relates to RPMI-8226 leukemia. To be noted: 10 µM.
For experiment [3], the system named is OVCAR-8 ovarian. The note with it: 10 µM unless noted.
In experiment [4] the test system is OVCAR-5 ovarian. The note with it: 10 µM unless noted.
Experiment [5] concerns OVCAR-4 ovarian. To be noted: 10 µM unless noted.
Experiment [6] has as its system IGROV1 ovarian. The note with it: 10 µM unless noted.
Experiment [7] concerns OVCAR-3 ovarian. The note with it: 10 µM unless noted.
Experiment [8] has as its system HS 578T breast. The note with it: 10 µM unless noted.
The test system of experiment [9] is BT-549 breast. To be noted: 10 µM unless noted.
The subject of experiment [10] is MDA-MB-435 melanoma. The note with it: 10 µM unless noted.
Experiment [11] deals with SW-620 colon. The note with it: 10 µM unless noted.
Experiment [12] deals with MCF7 breast. To be noted: 10 µM unless noted.
The subject of experiment [13] is HCT-116 colon. The note with it: 10 µM unless noted.
Experiment [14] relates to HCC-2998 colon. To be noted: 10 µM unless noted.
The test system of experiment [15] is KM12 colon. To be noted: 10 µM unless noted.
Experiment [16] deals with NCI/ADR-RES ovarian. The note with it: 10 µM unless noted.
The subject of experiment [17] is SK-OV-3 ovarian. The note with it: 10 µM.
Experiment [18] deals with T-47D breast. The note with it: 10 µM.

This is part of a sample that, as a whole, favours compounds with a hit. Of some 83,000 tested, about 20% had one in any assay.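 Activity criterion: percent growth below 10, measured after cells in 96-well plates were exposed to a single compound concentration for 48 hours.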 Unmarked numbers belong to inactive results. Active and inactive are the calls of the source.

Consider `CCCCCCCC/C=C\CCCCCCCCOc1cccc(CC(=O)NCC[N+]2(C)CCOCC2)c1`, for which the growth in [1] was 55.7%; in [2], 96.4%; in [3], 93.8%; in experiment [4], 65.5%; in [5], 90.3%; in [6], 0.48% (active). For the same molecule, the growth is 98.7% in experiment [7]; 80.9% in experiment [8]; 98.8% in experiment [9]; 94% in experiment [10]; 89.1% in experiment [11]; 83.8% in experiment [12]. The growth was 78.5% in experiment [13], 80.6% in [14] and 64.1% in experiment [15].
On to `COc1cc(OCc2cccc(-c3ccc(C(O)c4nccs4)cc3)c2C)cc(OC)c1C=O` (stereo unspecified), for which the growth in [1] is 53.1%; in [2], 22.1%; in experiment [3], 59.8%; in [4], 16.5%; in experiment [5], 15.9%; in [6] it was 21%. For the same molecule, the growth in [7] is 48.1%; in experiment [8], 67.1%; in [16], 58.1%; in [9], 39.6%; in experiment [10] it was 30.8%; in experiment [11] it was 56%. Further, the growth in experiment [13] is 23.1%; in [14], 73.9%; in experiment [15] it was 71%.
Take `OB(O)c1ccccc1`: the growth is 88% in experiment [1]; 102% in experiment [2]; 105% in [3]; 108% in experiment [4]; 115% in experiment [5]; 114% in experiment [6]. Moreover, the growth is 114% in experiment [7]; 104% in [16]; 96.2% in experiment [9]; 109% in experiment [10]; 108% in experiment [11]; 111% in experiment [12]. Further, the growth in experiment [13] was 108%; in experiment [14] it was 109%; in experiment [15], 107%.
As for `CCCCC1COc2cccc3c(SCC(=O)N(C)c4cccc5ccccc45)cc[n+]1c23` (stereo unspecified), the growth in experiment [1] was 96.1%; in experiment [2], 89.5%; in [3] it was 102%; in [4] it was 112%; in experiment [5], 99%; in [6] it was 111%. Moreover, the growth in [7] was 107%; in [8], 108%; in [9] it was 102%; in experiment [10] it was 103%; in experiment [11], 105%; in experiment [12], 91.7%. The growth is 90.3% in [14] and 112% in experiment [15].
As for `O=C1c2[nH]cc(CN[C@@H]3CCCN3)c2C(=O)c2c1c(O)c1ccccc1c2O`, the growth in experiment [1] is -69.6% (active); in experiment [2], -55.5% (active); in experiment [3] it was -92% (active); in [4], -95% (active); in [17] it was -100% (active); in experiment [6], -83% (active). Further, the growth in experiment [7] was -95.9% (active); in [8], -50% (active); in experiment [16], 20.3%; in [18], -72.4% (active); in experiment [9], 41.1%; in experiment [10], -98.3% (active). Further, the growth in experiment [11] is -98.1% (active); in experiment [13], -82.8% (active); in experiment [14], -85.8% (active); in experiment [15], -89.8% (active).
For `CCN(CC)c1ccc2c(c1)OS(=O)(=O)N=C2`, the growth in experiment [1] was 93.3%; in [2] it was 104%; in experiment [3] it was 107%; in experiment [4] it was 99.9%; in experiment [5], 97.9%; in experiment [6], 97.5%. The growth in experiment [7] is 114%; in experiment [8], 110%; in experiment [16], 95.6%; in experiment [9], 95.7%; in [10], 101%; in experiment [11], 103%. Besides, the results for the growth in experiment [13], in experiment [14] and in experiment [15] were 99.5%, 114% and 113%, respectively.
On to `O=C1Nc2ccc(Cl)cc2/C1=N/N=C(c1ccccc1)c1ccccc1`, for which the growth was 101% in [1]; 92.9% in [2]; 96% in experiment [3]; 96.2% in [4]; 85.8% in [5]; 77.4% in experiment [6]. The growth in [7] was 105%; in [8] it was 97.3%; in [16], 98%; in experiment [9], 100%; in [10], 99.8%; in [11] it was 94.1%. Also, the growth is 97.9% in experiment [13] and 102% in experiment [14].
Regarding `COc1cc(/C=N/NC(=O)c2cnn3c2NC(c2ccccc2)C3)ccc1OC1CCCC1` (stereo unspecified), the growth in experiment [1] was 35.2%; in experiment [2] it was 17.9%; in experiment [3], 49.1%; in experiment [4] it was 59.7%; in experiment [5], 44.6%; in experiment [6], 42.6%. The growth in [7] is -32.9% (active); in experiment [8], -18% (active); in experiment [9] it was 16.8%; in [10], 0.812% (active); in experiment [11] it was 18.3%; in experiment [12], 16.8%. For the same molecule, the values for the growth in experiment [13] and in experiment [14] were 18.9% and 63.8%, respectively.
On to `COC(=O)c1c2c(c(C)[n+]([O-])c1C)C(=O)C(NCc1ccc(O)cc1)=CC2=O`, for which the growth in [1] is 11.1%; in [2], -2.15% (active); in experiment [3] it was 5.26% (active); in experiment [4], -17% (active); in experiment [5], -97.4% (active); in experiment [6], -45% (active). Further, the growth in experiment [7] was -33.1% (active); in experiment [16], -6.46% (active); in experiment [18] it was -7.43% (active); in experiment [9] it was 34.5%; in experiment [10], -96.5% (active); in experiment [11], -3.33% (active). The growth is -63.4% (active) in experiment [12], -6.79% (active) in experiment [13], -20.1% (active) in [14] and 2.07% (active) in [15].
On to `Clc1cccc(Cl)c1Nc1ccc2nnc(-c3ccncc3)n2n1`, for which the growth was 62.4% in [1]; 93.3% in experiment [2]; 97.6% in [3]; 102% in experiment [4]; 109% in experiment [17]; 93.8% in experiment [6]. Further, the growth was 110% in [7]; 103% in experiment [8]; 101% in [16]; 91.3% in experiment [18]; 114% in experiment [9]; 104% in [10]. The growth in experiment [11] is 102%; in experiment [12], 95.2%; in experiment [13], 98.9%; in experiment [14], 97.1%; in [15], 112%.
